Source: the supplement of paper PMC9023506
Where a name gives a salt, the structure may show the parent alone.

Tested on: Danio rerio larvae (5 dpf)
Assay: optomotor response to blue moving lines, difference vs DMSO (percentage points (treated minus DMSO)); higher = more of the behaviour than the DMSO vehicle control
Conditions: 10 µM; exposure time: 3 h pre-incubation + 3 h imaging
Procedure: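 5-dpf wild-type zebrafish larvae were imaged in 96-well plates. They were treated with 190 Tocris FDA-approved drugs at 10 µM (1 µl/ml DMSO) for 3 h before and 3 h during imaging at 28.5 °C, 48 larvae per drug. Automated image analysis gave % time moving and optomotor responses. Values are drug group mean minus DMSO vehicle mean (n=844), in percentage points, for 10 behaviours.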

| SMILES | optomotor response to blue moving lines |
| --- | --- |
| C[C@H]1C[C@@H]2[C@H]([C@@H](O)C[C@@]3(C)[C@H]2CC[C@]3(O)C(=O)CO)[C@@]2(C)C=CC(=O)C=C12 [Methylprednisolone] | 10.6 |
| Cn1cnc([N+](=O)[O-])c1Sc1ncnc2[nH]cnc12 [Azathioprine] | 9.74 |
| CC(C)n1c(/C=C/C(O)CC(O)CC(=O)O)c(-c2ccc(F)cc2)c2ccccc21 (stereo not given) [Fluvastatin sodium] | -4.94 |
| CCCC1O[C@@H]2C[C@H]3[C@@H]4CCC5=CC(=O)C=C[C@]5(C)[C@H]4[C@@H](O)C[C@]3(C)[C@]2(C(=O)CO)O1 (stereo not given in full) [Budesonide] | 2.29 |
| CCCc1nc(C(C)(C)O)c(C(=O)O)n1Cc1ccc(-c2ccccc2-c2nnn[nH]2)cc1 [Olmesartan] | 3.07 |
| CC(CCc1ccc(O)cc1)NCCc1ccc(O)c(O)c1 (stereo not given) [Dobutamine hydrochloride] | -11.2 |
| CC[C@H](C)C(=O)O[C@H]1C[C@@H](C)C=C2C=C[C@H](C)[C@H](CC[C@@H]3C[C@@H](O)CC(=O)O3)[C@H]21 [Lovastatin] | 8.37 |
| O=C1CCc2ccc(OCCCCN3CCN(c4cccc(Cl)c4Cl)CC3)cc2N1 [Aripiprazole] | -0.0385 |
| CC(C)(C#N)c1cc(Cn2cncn2)cc(C(C)(C)C#N)c1 [Anastrozole] | -5.16 |
| CC(=O)Oc1cc2c(s1)CCN(C(C(=O)C1CC1)c1ccccc1F)C2 (stereo not given) [Prasugrel] | 3.83 |
| CC(C)(C)NC(=O)[C@@H]1C[C@@H]2CCCC[C@@H]2CN1C[C@@H](O)[C@H](Cc1ccccc1)NC(=O)[C@H](CC(N)=O)NC(=O)c1ccc2ccccc2n1 [Saquinavir mesylate] | -2.78 |
| COCCCOc1cc(C[C@@H](C[C@H](N)[C@@H](O)C[C@H](C(=O)NCC(C)(C)C(N)=O)C(C)C)C(C)C)ccc1OC [Aliskiren hemifumarate] | -5.15 |
| Nc1cc(N2CCCCC2)nc(N)[n+]1[O-] [Minoxidil] | -6.76 |
| CN[C@H]1CC[C@@H](c2ccc(Cl)c(Cl)c2)c2ccccc21 [Sertraline hydrochloride] | -9.96 |
| CCOC(=O)[C@H](CCc1ccccc1)N[C@H]1CCc2ccccc2N(CC(=O)O)C1=O [Benazepril hydrochloride] | 5.7 |
| COc1cc2nc(N3CCN(C(=O)c4ccco4)CC3)nc(N)c2cc1OC [Prazosin hydrochloride] | 0.0687 |
| COc1ccc(Cl)cc1C(=O)NCCc1ccc(S(=O)(=O)NC(=O)NC2CCCCC2)cc1 [Glibenclamide] | 1.29 |
| COC(=O)C1=C(C)NC(C)=C(C(=O)OC(C)C)C1c1cccc2nonc12 (stereo not given) [Isradipine] | -11.3 |
| Cc1nc(-c2ccc(OCC(C)C)c(C#N)c2)sc1C(=O)O [Febuxostat] | -7.14 |
| Cc1ccc(NC(=O)c2ccc(CN3CCN(C)CC3)cc2)cc1Nc1nccc(-c2cccnc2)n1 [Imatinib mesylate] | -0.219 |

| SMILES | optomotor response to blue moving lines |
| --- | --- |
| CCOC(=O)[C@H](CCc1ccccc1)N[C@@H](C)C(=O)N1[C@H](C(=O)O)C[C@@H]2CCC[C@@H]21 [Ramipril] | 4.54 |
| Cc1cc2c(s1)Nc1ccccc1N=C2N1CCN(C)CC1 [Olanzapine] | 16 |
| COc1cc2nccc(Oc3ccc(NC(=O)C4(C(=O)Nc5ccc(F)cc5)CC4)cc3)c2cc1OC | -8.79 |
| CCOC(=O)C1=C(COCCN)NC(C)=C(C(=O)OC)C1c1ccccc1Cl (stereo not given) [Amlodipine besylate] | 6.74 |
| NS(=O)(=O)c1cc2c(cc1Cl)NC(C1CC3C=CC1C3)NS2(=O)=O (stereo not given) [Cyclothiazide] | -7.83 |
| C/C(O)=C(\C#N)C(=O)Nc1ccc(C(F)(F)F)cc1 [Teriflunomide] | -8.25 |
| Cc1cc(C2CCCCC2)n(O)c(=O)c1 [Ciclopirox] | -8.77 |
| CN(C)CCC[C@@]1(c2ccc(F)cc2)OCc2cc(C#N)ccc21 [Escitalopram oxalate] | 1.97 |
| N[C@@H]1[C@H]2CN(c3nc4c(cc3F)c(=O)c(C(=O)O)cn4-c3ccc(F)cc3F)C[C@@H]12 [Trovafloxacin mesylate] | 14.1 |
| COc1ccccc1OCCNCC(O)COc1cccc2[nH]c3ccccc3c12 (stereo not given) [Carvedilol] | -0.112 |
| Nc1cccc2c1CN(C1CCC(=O)NC1=O)C2=O (stereo not given) [Lenalidomide] | 3.02 |
| CN1CC2c3ccccc3Oc3ccc(Cl)cc3C2C1 (stereo not given) [Asenapine maleate] | -10 |
| CC1CNc2c(cccc2S(=O)(=O)N[C@@H](CCCNC(=N)N)C(=O)N2CC[C@@H](C)C[C@@H]2C(=O)O)C1 (stereo not given in full) [Argatroban] | 4.3 |
| CC(=O)Nc1ccc(O)cc1 [Acetaminophen] | 5.11 |
| CC(C)COCC(CN(Cc1ccccc1)c1ccccc1)N1CCCC1 (stereo not given) [Bepridil hydrochloride] | 7.44 |
| Nc1nc2c(ncn2COCCO)c(=O)[nH]1 [Acyclovir] | 10.2 |
| Cn1nnc2c(C(N)=O)ncn2c1=O [Temozolomide] | 3.81 |
| CN(C)CCc1c[nH]c2ccc(Cn3cncn3)cc12 [Rizatriptan benzoate] | 3.13 |
| O=C(NCC1CCCCN1)c1cc(OCC(F)(F)F)ccc1OCC(F)(F)F (stereo not given) [Flecainide acetate] | 9.21 |
| Cc1ccc(N(CC2=NCCN2)c2cccc(O)c2)cc1 [Phentolamine Mesylate] | 16.3 |
